Compounds without any hit were thinned out: in the full panel of roughly 83,000, 20% have a hit.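 Plates (96-well) were seeded with cells, treated with compound at one concentration, and incubated for 48 hours before percent growth was determined.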 Values without a mark were called inactive. The source made the active and inactive calls. How the source made its calls: active means growth percent below 10; inactive means the rest.
Each compound was assayed on MCF7 breast (assay: NCI-60 one-dose screen, 48 h (100 = growth as untreated, 0 = no growth, -100 = all killed)). Settings: 10 µM unless noted.

SMILES | growth [%]
COc1cccc(C(=O)Nc2cccc(C#Cc3cccc4[nH]nc(N)c34)c2)c1 | 30.7
CC1(C)[C@@H](O)CC[C@]2(C)[C@H]3CC[C@@H]4[C@H]5[C@H](C(=O)/C=C\c6ccncc6)CC[C@]5(O)CC[C@@]4(C)[C@]3(C)CC[C@@H]12 | 24.6
N#Cc1cccc(CN2CCc3ncn(Cc4ccc(Cl)cc4)c(=O)c3C2)c1 | 15.5
CCNC(=O)N1CCc2cc(OC)c(OCCc3ccc(OC)cc3)cc2C1c1ccc([N+](=O)[O-])cc1C (configuration not stated) | 18.4

What follows are compounds tested on HCT-116 colon in the same assay as above. Settings: 10 µM unless noted.

SMILES | growth
O=C(CN1CCN(c2cc(=O)n(-c3ccccc3)c3ccccc23)CC1)Nc1nc(-c2ccccc2)cs1 | 53.4%
Cc1ccc(NC(=O)c2ccc(CN3CCOCC3)c(C(F)(F)F)c2)cc1Oc1ccc(-c2[nH]nc3ncnc(N)c23)cc1 | 55.4%
Cc1ccc(NC(=O)CNc2cc(C(N)=O)cc(F)c2C)c(Cl)c1 | 96.3%
COc1cc(C2N=C(NNc3ccccc3)NC(C)=C2C(C)=O)ccc1O (configuration not stated) | 95.1%
CNc1ncc2cc(-c3ccc(-c4ncccc4F)cc3Cl)c(=O)n(CC3OCC(N)CO3)c2n1 (configuration not stated) | 80.2%
Nc1cc(-c2c[nH]c3ccc(Br)cc23)nc2cc(-c3c[nH]c4ccc(Br)cc34)nn12 | -72% (active)
Cc1cc2ncc(-c3cc4ccccc4c(N4CCN(C)CC4)n3)nc2cc1C | -85.7% (active)
O=C(NCCn1ccnc1)c1ccc(-c2nc3ccc4[nH]ncc4c3c3c2CCCC3)cc1 | 37%
N#C/C(=C\c1ccc(-c2ccc(Cl)cc2Cl)o1)c1ccc(F)cc1 | 88.1%
COc1cc(Nc2c(C#N)cnn3cc(-c4cnn(CC(C)(C)O)c4)cc23)ccc1Cl | 40.2%
C=C(C=O)[C@@H]1CC[C@]2(CO)CC[C@]3(C)[C@H](CC[C@@H]4[C@@]5(C)CCCNC(C)(C)[C@@H]5CC[C@]43C)[C@@H]12 | -63.8% (active)
CC/C(=C/c1cc(OC)ccc1O)c1ccc2cc(OC)ccc2[o+]1 | 26.8%
COc1c(N2CC3CCCNC3C2)c(F)cc2c(=O)c(C(=O)N/N=C/c3ccc4c(c3)OCO4)cn(C3CC3)c12 (configuration not stated) | 32.7%
COc1cccc2cc(-c3cc4ccccc4[nH]3)/c(=N\NC(=O)c3ccc(Cl)cc3)oc12 | 21.8%
C=CC(=O)N1CCC=C(c2cc3c(N[C@H](C)c4ccccc4)ncnc3[nH]2)C1 | 71.8%
O=C(CSc1nc2ccccc2c(=O)n1-c1ccccc1)Nc1cccc(C(=O)/C=C/c2ccccc2)c1 | -13.7% (active)
c1cn2c(ccc3nc(-c4cn[nH]c4)c4c(c32)CCCC4)n1 | 48.7%
O=S(=O)(NCCCNc1nccc(-n2cnc3ccccc32)n1)c1ccc(C(F)(F)F)cc1 | 75.9%
COc1ccc(-c2cc(-c3ccc(Cl)cc3)c(C#N)c(=O)n2Cc2ccc(C(=O)O)cc2)cc1 | 77.7%

SMILES | growth
COc1cc2c(cc1OC)C(Sc1ccc(C)cc1)c1c(nc(N)c(C#N)c1N)O2 (configuration not stated) | -69.6% (active)
CCc1nn2c(C)cc(C)nc2c1Cc1ccc(/C=C/CN2CCN(CCOCCOCCN3CCN(C/C=C/c4ccc(Cc5c(CC)nn6c(C)cc(C)nc56)cc4)CC3)CC2)cc1 | -84.1% (active)
Cc1noc(C)c1CSc1nc2ccccc2n1-c1ccccc1 | 92.9%
COc1cccc2c1CN(C(=O)c1ccc(O)c(C(=O)N3Cc4ccc(OCCC[P+](c5ccccc5)(c5ccccc5)c5ccccc5)cc4C3)c1)C2 | 80.8%
COc1ccc2c(c1)Oc1nc(N)c(C#N)c(N)c1C2Sc1ccc(C)cc1 (configuration not stated) | -69.1% (active)
Nc1nc(-c2cccc([N+](=O)[O-])c2)c(N=Nc2cccc([N+](=O)[O-])c2)s1 | -44.1% (active)
Fc1ccc(-c2cc3nc(C(Cl)Cl)nc(-c4ccco4)n3n2)cc1 | -36.8% (active)
CCN1CCN(Cc2ccc(C(=O)Nc3ccc(C)c(Oc4ccc(-c5[nH]nc6ncnc(N)c56)cc4)c3)cc2C(F)(F)F)CC1 | 67%
Cc1ccc(-n2cc(/C=C/C(=O)c3ccc(O)cc3)c(-c3ccc(S(C)(=O)=O)cc3)n2)cc1 | 26.6%
CCCn1cnc2c(c1=N)C(c1ccc(OC)cc1)c1sc3c(CC)cccc3c1O2 (configuration not stated) | 9.7% (active)
Cc1ccc(NC(=O)c2ccc(CN3CCN(C)CC3)cc2)cc1Oc1ccc(-c2[nH]nc3ncnc(N)c23)cc1 | 81.9%
CC(=O)c1nnn(-c2c(C(=O)n3nc(C)cc3C)sc(=S)n2-c2ccccc2)c1C | 104%
O=S(=O)(NCCNc1nccc(-n2cnc3ccccc32)n1)c1ccc(C(F)(F)F)cc1 | 40.1%
NC(N)=Nc1ccc(Oc2cccc(Nc3cccc(C(F)(F)F)c3)c2)cn1 | -76.8% (active)
Nc1nc(-c2cccc([N+](=O)[O-])c2)c(N=Nc2ccc(Br)cc2)s1 | -76.6% (active)
COc1cccc(C(=O)Nc2cccc(C#Cc3cccc4[nH]nc(N)c34)c2)c1 | 33.1%
CC1(C)[C@@H](O)CC[C@]2(C)[C@H]3CC[C@@H]4[C@H]5[C@H](C(=O)/C=C\c6ccncc6)CC[C@]5(O)CC[C@@]4(C)[C@]3(C)CC[C@@H]12 | 14.9%
N#Cc1cccc(CN2CCc3ncn(Cc4ccc(Cl)cc4)c(=O)c3C2)c1 | 19.5%
CCNC(=O)N1CCc2cc(OC)c(OCCc3ccc(OC)cc3)cc2C1c1ccc([N+](=O)[O-])cc1C (configuration not stated) | 8.8% (active)

From PubChem BioAssay (NCI)
